Screening data (PubChem)
Rab9 promoter act: qHTS Assay for Rab9 Promoter Activators | Huh7 Rab9 promoter-luciferase reporter, luminescence, 24 h | AID 485297, 2010 | 320,000 compounds, 2.8% hits | Potency, µM (doses to about 9.22 µM), for inactives: at the top dose activation, negative = inhibition, most hits filed as activators; also: % of control where 0% means no effect; nearly all actives have a fitted effect of over 60% in size
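Stable Rab9-luc Huh7, 1500 cells/well, 2 h settle; cmpd in DMSO, 24 h, 37 °C/5% CO2; luciferase reagent 10 min RT; luminescence.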
ELG1 repair inh: qHTS screen for small molecules that inhibit ELG1-dependent DNA repair in human embryonic kidney (HEK293T) cells expressing luciferase-tagged ELG1; HEK293T ELG1-luciferase reporter, luminescence, 16 h; DNA damage induced by 5-fluorouridine; Potency, µM (top dose mostly 46.1 µM), for the others: at the highest dose activity change, negative = inhibition, actives largely listed as inhibitors; 330,000 compounds, 2.3% hits; also: % is scaled to controls: 0 for no effect and ±100 for the full control effect; nearly all actives have a fitted effect of over 55% in size
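Cells (2,000 per well) received 5-fluorouridine plus test compound or DMSO and were incubated 16 hr at 37 °C, 5% CO2. Luciferase activity was read by luminescence 30 min after ONE-Glo addition; signal suppression marked inhibition of damage-induced ELG1 function.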
SMN2 splice up: qHTS Assay for Enhancers of SMN2 Splice Variant Expression; HEK293 SMN2-luciferase splicing reporter, luminescence, 30-36 h; Potency, µM (series often up to 46.1 µM), for inactives: at the highest dose activity change, positive = activation, actives largely listed as activators; 210,000 compounds, 2.8% hits; also: % of control where 0% means no effect; nearly all actives have a fitted effect of over 55% in size
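HEK293 cells carry an SMN2 minigene-luciferase reporter in which exon 7 inclusion puts luciferase in frame. Cells were seeded at 2000 cells/well, attached for 10-12 hours, then exposed to compounds for 30-36 hours at 37C before ONE-Glo luminescence.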
NPC1 prom act: qHTS Assay for NPC1 Promoter Activators; Potency, µM (series often up to 9.22 µM), inactives show at the top dose activation, usual class: activators; 320,000 compounds, 2.4% hits; Huh7 NPC1 promoter luciferase reporter, 24 h; also: % of control where 0% means no effect; nearly all actives have a fitted effect of over 60% in size
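Stable NPC1-promoter luciferase Huh7 line; cpd (DMSO) 24 h, 37 °C, 5% CO2; Amplite luciferase reagent 10 min RT; luminescence readout. qHTS format.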
ELG1 genotoxic: qHTS screen for small molecules that induce genotoxicity in human embryonic kidney (HEK293T) cells expressing luciferase-tagged ELG1; HEK293T ELG1-luciferase reporter, luminescence, 16 h; Potency, µM (titrated, usually from 46 µM), for inactives: at the highest dose activity change, positive = activation, most hits filed as activators; 330,000 compounds, 1.3% hits; AID 504466, 2011; also: % of control where 0% means no effect; nearly all actives have a fitted effect of over 60% in size
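HEK293T cells expressing luciferase-tagged ELG1 were treated with compound or DMSO for 16 hr at 37°C. Luciferase activity was then read after 30 min with ONE-Glo at room temperature; rising signal flags genetic stress.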
FLuc counter: qHTS profiling assay for firefly luciferase inhibitor/activator using purifed enzyme and Km concentrations of substrates (counterscreen for miR-21 project) | 360,000 compounds, 6.9% hits | purified FLuc, Km substrates, luminescence inhibition | Potency, µM (doses to about 57.5 µM), without a hit: at the highest dose activity change, negative = inhibition, most hits filed as inhibitors | AID 588342, 2011 | Luciferin 4-monooxygenase (Photinus pyralis), P08659;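 also: plate controls were vehicle for no effect and reference inhibitor for full effect; nearly all actives have a fitted effect of over 55% in size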
Target sequence (P08659 whole entry, looked up): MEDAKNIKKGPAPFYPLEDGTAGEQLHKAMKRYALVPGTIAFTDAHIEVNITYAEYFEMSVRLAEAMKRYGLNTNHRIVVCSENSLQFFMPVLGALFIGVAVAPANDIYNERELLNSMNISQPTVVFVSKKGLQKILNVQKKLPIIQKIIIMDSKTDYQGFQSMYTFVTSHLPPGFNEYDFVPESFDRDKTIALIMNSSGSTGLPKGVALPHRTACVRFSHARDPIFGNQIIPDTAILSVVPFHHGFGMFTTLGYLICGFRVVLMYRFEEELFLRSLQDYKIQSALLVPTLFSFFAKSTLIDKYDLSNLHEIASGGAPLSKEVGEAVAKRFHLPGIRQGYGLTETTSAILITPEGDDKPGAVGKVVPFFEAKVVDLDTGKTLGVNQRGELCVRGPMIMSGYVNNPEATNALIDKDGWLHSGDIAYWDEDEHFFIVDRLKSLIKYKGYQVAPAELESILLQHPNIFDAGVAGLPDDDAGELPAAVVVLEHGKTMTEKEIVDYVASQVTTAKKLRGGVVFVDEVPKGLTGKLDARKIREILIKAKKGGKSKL
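Purified P. pyralis luciferase, 10 nM final, with Km-level 10 uM D-luciferin and 10 uM ATP in 50 mM Tris acetate pH 7.5, 10 mM Mg acetate, 0.01% Tween-20, 0.05% BSA; 6-point qHTS titration about 60 µM downward; luminescence read.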
Active calls of the source: *; u = inconclusive; x = no result given; [ ] = dose if it differs, or a comment. A selection: hits, their analogues and other compounds. The true share with any hit is near 9.3%. Calls follow the shape of the dose curve; as a rule, active = well fitted curve in the direction sought with a large enough effect; inconclusive = small, poorly fitted or top-dose-only effect, or another doubt; inactive = no such curve, though single readings can be large; an effect the other way counts as inactive or inconclusive. Potency is read from the fitted curve at half-maximal effect.

SMILES | Rab9 promoter act | ELG1 repair inh | SMN2 splice up | NPC1 prom act | ELG1 genotoxic | FLuc counter
O=C(N/N=C/c1cccc(C(F)(F)F)c1)c1ccc(O)cc1 | 14% | 17% | 11% | -3% | 7% | 17µM*
Cc1cc(Br)ccc1NC(=O)CCS(=O)(=O)c1cccc2nsnc12 | x | x | 0% | x | x | -10%
Cc1cc(C)nc(N/N=C/c2ccccc2OCc2cccc(Br)c2)n1 | -5% | 21µM* | -10% | -1% | 1% | 19µM*
c1nc(Nc2ccc(N3CCOCC3)cc2)c2ccsc2n1 | u | u | x | 3.2µM* | 16% | 17µM*
O=C(Nc1ccccc1)N(O)c1ccc(Cl)cc1 | 3.5µM* | u | u | u | u | 12µM*
COc1ccc(/C(N)=N/OC(=O)c2cccs2)cc1OC | -11% | -8% | x | -7% | 3% | 5%
COc1ccccc1/C=C/C(=O)Nc1cccc(S(=O)(=O)NC2=NCCCCC2)c1 | 2% | -11% | 3% | -5% | -7% | 19µM*
CCc1ccccc1OCC(=O)Nc1ccc(S(N)(=O)=O)cc1 | -3% | -3% | 35µM* | 1% | -1% | 3%
COc1ccc(/C=C/C(=O)Oc2cccc(/C=N/NC(=O)c3cccc(F)c3)c2)cc1 | 2.8µM* | u | 11µM* | 3.5µM* | u | 2.4µM*
CCOc1ncccc1C(=O)Nc1ccc(OC)c(S(=O)(=O)N2CCCCC2)c1 | -2% | u | -22% | -7% | 1% | 5%
COc1ccccc1NC(=O)Nc1ccncc1 | -2% | -5% | -34% | -3% | -13% | 4%
COc1cccc(CNC(=O)c2ccc3c(c2)sc2nc(-c4ccccc4)cn23)c1OC | x | x | x | x | x | -2%
Cc1ccc(OCC(=O)Nc2ccc(N3CCN(C(=O)c4ccc(C)cc4)CC3)cc2)cc1 | -9% | u | x | 0% | 1% | 1%
COc1ccccc1C1=NNC(=NCc2ccccc2)SC1 | 20% | 30% | -5% | 11% | 6% | u
O=C(COC(=O)c1ccc2ncsc2c1)NCc1ccccc1Cl | x | u | x | x | 5% | x
C/C(=N\Nc1nccnc1Cl)c1ccc(F)cc1 | u | u | x | u | u | 24µM*
Cc1cccnc1NC(=O)Nc1cccs1 | 11% | u | 13% | 14% | 17% | 12µM*
S=C(N/N=C/c1ccccc1Cl)Nc1ccccc1 | u | 11µM* | 28% | u | 0% | 19µM*
O=[N+]([O-])c1cc(-c2nnc(Nc3ccccc3)c3ccccc23)ccc1N1CCOCC1 | -13% | 18µM* | -15% | -4% | -5% | -4%
CCC(OC(=O)c1nsc(Cl)c1Cl)C(=O)NCC1CCCO1 (stereo unspecified) | 0% | 15% | x | 1% | -5% | 1%
Cc1cccc(/C=N/NC(=O)c2ccccc2OCc2cccc(Br)c2)n1 | 0% | 16µM* | x | 15% | -4% | 19µM*
Cc1ccsc1/C=N/NC(=O)c1ccc(-n2cccc2)cc1 | u | u | x | 28% | 6% | -16%
C=CCN(c1ccccc1)S(=O)(=O)c1ccc2c(c1)N(C(C)=O)CCO2 | -3% | 0% | x | -4% | -1% | 3%
CCc1cc2c(cc3c(=O)n(CC(=O)N4CCN(c5cccc(C)c5C)CC4)nc(CC)n32)s1 | x | x | -3% | x | x | -12%
CC(C)(C)NC(=O)CN(C(=O)CCC(=O)Nc1nccs1)c1ccc2c(c1)OCCO2 | -1% | -2% | x | 0% | -1% | 0%
SMILES | Rab9 promoter act | ELG1 repair inh | SMN2 splice up | NPC1 prom act | ELG1 genotoxic | FLuc counter
CCNc1ccc(-c2nc(-c3ccco3)no2)cc1[N+](=O)[O-] | x | x | x | x | x | 15µM*
COc1ccc(NC(=O)Nc2ccc3c(c2)CCC3)cc1OC | 18% | 21% | 13% | 9% | 8% | -5%
O=C(NCC(c1cccs1)N1CCOCC1)c1cn(-c2ccccc2)nc1-c1ccccc1 (stereo unspecified) | -6% | u | x | -3% | -9% | -27%
CCN1CCN(CCC(=O)Nc2ccccc2OC)CC1 | 1% | 10% | -8% | -1% | 2% | 1%
CCOc1ccc(C(=O)OCC(=O)NC2CCCC2)cc1OCC | -2%[1.84 µM] | 9% | x | 2% | 0% | u
CCN1CCC(N(Cc2ccc(F)cc2)C(=O)Nc2cccc(C(F)(F)F)c2)CC1 | x | x | x | x | x | 2%
CCn1c(=O)cc(SCC(=O)N2CCN(C(=O)c3ccco3)CC2)c2ccccc21 | -2% | u | u | -2% | u | -2%
CCCCNC(=O)Nc1ccc(C2SCCS2)cc1 | u | u | x | u | u | 15µM*
CCc1cc2ccc(OC)cc2nc1SCC(=O)N1CCN(C(=O)c2ccco2)CC1 | 2% | 21µM* | x | 0% | -11% | -18%
Brc1cccc(OCCCCn2cncn2)c1 | 0% | -5% | x | -4% | -4% | 0%
COc1ccc(OC2C(=O)N(c3ccc(C)c(C)c3)C2c2ccc(OC)c(OC)c2)cc1 (stereo unspecified) | 1% | u | -38% | -3% | -6% | 2%
CCCS(=O)(=O)N1CCN(c2cc3c(cc2[N+](=O)[O-])n(C)c(=O)n3C)CC1 | 0% | u | x | -4% | -10% | 1%
O=C(Nc1ccccn1)c1ccc(S(=O)(=O)N2CCCCC2)cc1 | u | u | x | u | 9.2µM* | 13µM*
CC1=NOC(=O)/C1=C\c1ccc(-c2ccc(Br)cc2C(=O)O)o1 | -3% | 21% | x | 0% | 3% | u
O=C(Nc1cccc(S(=O)(=O)N2CCCCC2)c1)c1ccc(Cl)nc1 | x | 21µM* | x | x | -6% | x
CCN1CCN(c2ccc(NC(=O)c3ccc4c(c3)OCCO4)cc2C)CC1 | 1.6µM* | u | x | 2.8µM* | u | 6.7µM*
COc1cc2nc(CN(C)Cc3ccc(C(C)(C)C)cc3)[nH]c(=O)c2cc1OC | 1% | -16% | 14% | 1% | -3% | u
CCc1cc2c(cc3c(=O)n(CCCC(=O)NCc4cccc(Br)c4)ncn32)s1 | x | x | 5% | x | x | u
O=S(=O)(c1cccc2nsnc12)N1CCc2ccccc21 | 3.5µM* | u | u | u | u | 21µM*
C[C@@H]1CC=C[C@H]2[C@H]1C(=O)N(Cc1ccccc1)[C@H]2c1ccc(-c2cc3ccccc3s2)cc1F | u | u | x | u | u | 1.7µM*
O=C(NC1CCCCC1)C(=O)c1c[nH]c2ccccc12 | 3.2µM* | u | x | u | 15µM* | 11µM*
CC(C)(C)OC(=O)C[C@@H]1C/C=C\C[C@@H](CC(=O)N(CCO)Cc2ccccc2)C(=O)N[C@@H](c2ccccc2)COC1=O | x | 15µM* | x | x | -8% | x
